Screening data deposited in PubChem by Buhrlage Lab, Dana-Farber Cancer Institute and Novartis Institutes for BioMedical Research (Cambridge, Mass).
USP7 inh: blocks human USP7 ubiquitin-rhodamine cleavage. purified USP7, Ub-rhodamine cleavage fluorescence. Q93009. hit rate 0.3% among 47,000. inhibition, % at 20 µM. AID 1645854
USP8 inh: inhibitors of human USP8 deubiquitinase; P40818; purified USP8, Ub-rhodamine cleavage fluorescence, 30 min; inhibition, % at 20 µM; hit rate 4.2% among 47,000
UCHL1 block: human UCHL1 deubiquitinase inhibition; P09936; inhibition, % at 20 µM; purified UCHL1, Ub-rhodamine cleavage fluorescence; hit rate 0.2% among 47,000
USP10 inh: human USP10 deubiquitinase inhibition; Q14694; purified USP10, Ub-rhodamine fluorescence, 60 min; inhibition, % at 20 µM; hit rate 1.1% among 47,000
Target sequence (Q14694 whole entry, looked up): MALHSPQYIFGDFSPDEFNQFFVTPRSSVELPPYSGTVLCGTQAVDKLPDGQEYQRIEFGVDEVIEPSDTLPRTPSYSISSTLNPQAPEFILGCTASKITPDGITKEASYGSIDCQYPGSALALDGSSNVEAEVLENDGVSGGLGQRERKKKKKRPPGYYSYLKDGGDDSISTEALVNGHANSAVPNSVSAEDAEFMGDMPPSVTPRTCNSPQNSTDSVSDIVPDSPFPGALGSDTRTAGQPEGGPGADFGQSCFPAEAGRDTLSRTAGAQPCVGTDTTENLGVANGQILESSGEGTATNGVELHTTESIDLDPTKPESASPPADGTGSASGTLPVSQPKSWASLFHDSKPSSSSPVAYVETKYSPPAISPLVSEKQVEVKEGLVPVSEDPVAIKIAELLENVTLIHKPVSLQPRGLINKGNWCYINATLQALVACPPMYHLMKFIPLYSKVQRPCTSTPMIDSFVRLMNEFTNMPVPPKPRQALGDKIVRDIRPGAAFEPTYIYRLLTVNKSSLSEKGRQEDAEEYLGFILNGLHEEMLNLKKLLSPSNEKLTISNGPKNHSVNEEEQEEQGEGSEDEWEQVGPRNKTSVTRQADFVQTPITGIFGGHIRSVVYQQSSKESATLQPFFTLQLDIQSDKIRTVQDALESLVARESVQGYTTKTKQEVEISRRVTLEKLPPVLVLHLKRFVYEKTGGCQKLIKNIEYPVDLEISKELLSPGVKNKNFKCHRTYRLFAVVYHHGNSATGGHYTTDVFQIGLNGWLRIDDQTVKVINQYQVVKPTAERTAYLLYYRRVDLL
Numbers stand for hits; 0 = inactive. Shown are actives, neighbours in structure and some others; about 4.6% of the full set was active somewhere. Cut-off read from the data, not from the text of the source: active = inhibition above about 30%; inactive = the rest.

SMILES	USP7 inh	USP8 inh	UCHL1 block	USP10 inh
COc1cccc(CNC(=O)Cn2cnc3c(c(C)c(C)n3-c3ccccc3)c2=O)c1	0	0	0	0
Cc1cc2c(cc(C(=O)NC3CC3)n2C)s1	0	0	0	0
COc1ccc(C)cc1NC(=O)c1cc2cccnc2n(C)c1=O	0	0	0	0
O=C1Nc2ccccc2C(=O)C1C(c1ccc(Cl)cc1)C1C(=O)Nc2ccccc2C1=O (configuration not stated)	0	34	0	54
COC(=O)C1(Cc2ccc(O)cc2)OC(=O)C(O)=C1c1ccc(O)cc1 (configuration not stated)	0	0	37	0
O=C(Cn1cc(S(=O)(=O)Cc2ccc(F)cc2)c2ccccc21)N1CCCCCC1	0	0	0	0
CC(C)C(=O)N1Cc2ccccc2CC2(CCCN(C)C2)C1 (configuration not stated)	0	0	0	0
NS(=O)(=O)c1ccc(CCNC(=O)c2nc(-c3ccccc3)n(-c3ccccc3)n2)cc1	0	0	0	0
COc1ccccc1NC(=O)c1c(O)c2cccnc2n(-c2ccccc2)c1=O	0	33.0	0	0
COc1ccccc1Nc1ncc(C(=O)NCc2ccc3c(c2)OCO3)c2ccccc12	0	63	0	0
O=C(COc1cccc(F)c1)NC(Cc1ccccc1)c1nc2ccccc2[nH]1 (configuration not stated)	0	73.0	0	0
O=c1[nH]c(C2CCN(S(=O)(=O)c3ccc(S(=O)(=O)NC4CCCCC4)cc3)CC2)nc2c1nnn2Cc1c(Cl)cccc1Cl	0	39.9	0	41.7
Cc1ccc2c(c1)C(=O)c1c(O)cccc1C2=O	0	0	0	0
O=C(NCc1ccncc1)c1ccccc1Sc1nccnc1Oc1ccccc1	0	0	0	0
CC1CCN(C(=O)CCNc2c(N3CCCC3)c(=O)c2=O)CC1	0	0	0	0
CN(CC(=O)Nc1ccc(Cl)cc1)c1cnn(-c2nc3ccccc3[nH]2)c(=O)c1Cl	0	30.4	0	0
O=C(c1cscn1)N1CC2(CCN(Cc3cccc(Cl)c3)CC2)C1	0	0	0	0
O=C(Nc1ccc(Cl)cc1)C1CCN(c2nc3nc[nH]c(=O)c3s2)CC1	0	0	0	0
C/C(=C\Cc1c(O)cc(C)c(C=O)c1O)CC[C@@]1(C)[C@H](C)CCC(=O)[C@@H]1C	0	0	0	37.5
COc1ccc(NC(=NCc2c(C)nn(C)c2C)NC(=O)c2ccc(NC(C)=O)cc2)cc1	0	0	0	0
CCCCC/C=C/C=C/C(=O)OC1C(O)CC(c2ccc3c(c2O)C(=O)c2c(O)cc4cc(C)cc(O)c4c2C3=O)OC1C (configuration not stated)	0	57	0	0
O=C(c1nc(-c2cn(-c3cccc(F)c3)nn2)no1)N1CCOCC1	0	0	0	0
Cc1c(C2CCCN(C(=O)c3ccn(C)n3)C2)n2c(nc1=O)CCC2 (configuration not stated)	0	36	0	0
CCOc1ccc2cc3c(nc2c1)OC(=O)N(Cc1ccc(OC)cc1)C3	0	77	0	0
O=C(Nc1cc(F)c2nc(N3CCOCC3)ccc2c1)C1CCC1	0	78	0	0
SMILES	USP7 inh	USP8 inh	UCHL1 block	USP10 inh
CC(C)N1CCn2c(nc3cc(NC(=O)c4cccnc4)ccc32)C1	0	32.4	0	0
COc1cccc(N2CCN(c3ccc4nnc(CCC(=O)N5CCCC5)n4n3)CC2)c1	0	0	0	0
COc1cccc(CN2C(=O)c3cc4occc4n3CC2(C)C(=O)NC2CCCCCC2)c1 (configuration not stated)	0	0	0	0
COc1cccc([C@@H]2CNC[C@H]2c2cc(=O)[nH]c(NCc3ccncc3)n2)c1	0	0	0	0
O=C(Cc1ccc(-n2c(=O)c3ccccc3n(Cc3cc(=O)n4ccccc4n3)c2=O)cc1)NCCc1ccccc1	0	49	0	0
O=C(c1ccccc1F)N1CCCC(Cc2cnc(-c3ncc[nH]3)cn2)C1 (configuration not stated)	0	0	0	0
Cc1ccc(NC(=O)c2nnn(CC(=O)Nc3cccc(C)c3C)c2N)cc1C	0	72	0	36
CC(C)S(=O)(=O)N1CCCn2c(nc3ccccc32)C1	0	0	0	0
O=C(CCCC(=O)N(c1ccc2c(c1)OCCO2)C(C(=O)NC1CCCCC1)c1ccc(F)cc1)Nc1ccccn1 (configuration not stated)	0	58.1	0	40.0
Cc1ccc(N2CCN(C(=O)c3csc(C(=O)NC4CC4)n3)CC2)cc1	0	0	0	0
Cc1ccc(S(=O)(=O)c2c[nH]c3cc(F)ccc3c2=O)cc1F	0	68.8	0	0
Cc1cccc(C(=O)OCC(=O)Nc2ccc3[nH]c(=O)[nH]c3c2)c1	0	52	0	0
c1ccc(-c2cc3c(N4CCc5ccccc5C4)ncnc3s2)cc1	0	53	0	0
O=C(c1ccc(F)cc1)N(c1ccccn1)c1ccccn1	0	0	0	0
Cc1cc(S(=O)(=O)N2CCC(C3(C)NC(=O)NC3=O)CC2)ccc1F (configuration not stated)	0	53	0	0
O=S(=O)(c1ccc(Br)cc1)N1CCN=C1N1CCCC1	0	0	0	0
COc1ccc(C2CCCCCN2C(=O)Cn2ccccc2=O)cc1 (configuration not stated)	0	67	0	0
Nc1c(-c2nc(-c3ccccc3)cs2)nnn1-c1cccc(F)c1	0	0	0	0
Cc1cccc(N2C(=O)/C(=C\c3ccc4c(c3)OCO4)c3ccccc3C2=O)c1	0	75.9	0	0
COc1ccc(OCc2nc(-c3cc(C)nc4ccccc34)no2)cc1	0	0	0	0
COc1cc(CO)cc2c1C(=O)c1c(O)cc(O)cc1C2=O	0	0	0	0
O=C1C/C(=C\c2cccc(Cl)c2)Cc2ccccc21	0	34	0	0
O=C(c1ccc2cc[nH]c2c1)N1CCC(Nc2cccnc2)C1 (configuration not stated)	0	83	0	0
Cc1nc(N2CCCC2)ncc1-c1cc(=O)[nH]c(Nc2ccc(Cl)cc2Cl)n1	0	0	0	51
COc1cccc(N2CCN(c3ccc4nnc(CCC(=O)NCCC5=CCCCC5)n4n3)CC2)c1	0	69	0	0
SMILES	USP7 inh	USP8 inh	UCHL1 block	USP10 inh
Cc1ccc(C2=Nc3ccccc3N(CC(=O)Nc3cccc(C)c3C)C(=O)C2)cc1C	0	43	0	0
Cc1nc(C(=O)N2[C@H](c3ccccc3)C[C@H]3NC(=O)CCCC[C@@H]32)co1	0	0	0	0
O=C(CN1CN(c2ccc(F)cc2)c2ncccc2S1(=O)=O)Nc1ccccc1	0	0	0	0
CCn1c(=O)c2cc(C(=O)NCc3cc(C)ccc3C)nn2c2ccccc21	0	0	0	0
Cc1ccc(NC(=O)C2CCN(c3nc4nc[nH]c(=O)c4s3)CC2)cc1F	0	39	0	0
O=C(NCc1ccc(F)c(Cl)c1)c1csc(C(=O)NC2CC2)n1	0	0	0	0
Cc1ccnc(SCc2cc(=O)c(OC(=O)c3c(F)cccc3Cl)co2)n1	0	31.1	0	0
COc1cccc(NC(=O)C2C3C=CC4(O3)C2C(=O)N(CCc2ccc(Cl)cc2)C4C(=O)NC2CCCCC2)c1 (configuration not stated)	0	50	0	35
COc1ccc(-n2nnnc2-c2c[nH]c3c(F)cc(F)cc23)cc1	0	31	0	0
Cc1cc(C(=O)CSc2nc3ccccc3[nH]2)c(C)n1Cc1ccco1	0	57	0	0
